Compound activity (PubChem)
ssDAF12 agonist = activators of S. stercoralis DAF-12 nuclear receptor | hit rate 1% among 370,000 | activation, % at 6.8 µM | AID 652126 | HEK293 ssDAF-12/GRIP1 lit1-tk-luc reporter, luminescence; % of 3 µM dafachronic acid response;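 active = activation above the mean over all tested compounds plus 3 SD, cut at about 0.9% in these data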
hgDAF-12 ag = hgDAF-12 agonism, primary luciferase screen | HEK293 GAL4-hgDAF12 UAS-luciferase reporter, agonist luminescence; normalized to butyrate control | activation, % at 6.8 µM | hit rate 1.8% among 370,000;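 active = activation above a cutoff set at the mean of all screened compounds plus 3 SD, cut at about 10% in these data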
SMARCA2 act = SMARCA2 function activation, primary screen; hit rate 1% among 370,000; activation, % at 9.1 µM; MG213 cells, MMTV-luciferase reporter, dexamethasone, overnight; AID 652017; in the data active = activation above about 7.8%
hcDAF12 agonist = H. contortus DAF-12 activation, primary screen; HEK293 hcDAF-12 lit1-tk-luc reporter, luminescence; 0% DMSO, 100% Δ7-dafachronic acid; activation, % at 6.8 µM; hit rate 1.4% among 370,000; AID 652067;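 active = activation above the mean of all tested compounds plus 3 SD, cut at about 5.5% in these data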
DAX1 StAR inh = DAX1 (NR0B1) inhibition, primary screen; HEK293T StAR-luciferase reporter, SF-1/DAX-1 repression relief; inhibition, % at 6.8 µM; hit rate 1.1% among 370,000; AID 652010;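 active = inhibition above the mean over all tested compounds plus 3 SD, cut at about 3.6% in these data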;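 also: higher inhibition means more luminescence from relief of DAX-1 repression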
SMARCA2 act conf = SMARCA2 activation, confirmation screen | MG213 cells, MMTV-luciferase with dexamethasone, luminescence, overnight; MG213 cells expressing E1A, Rb sequestered; DMSO wells 0%, reference activator 100% | shares compounds with SMARCA2 act | activation, % at 9.1 µM | hit rate 30% among 3,500 | AID 652260;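 active = activation above its plate's cutoff, the mean activation of tested wells plus 3 SD, cut at about 7.9% in these data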
GAL4-VP16 Luc = counter-screen for SMARCA2 activators: GAL4-VP16 luciferase reporter activation; shares compounds with SMARCA2 act; HEK293 GAL4-VP16 pG5luc reporter, luciferase luminescence; scaled: DMSO wells 0%, SAHA wells 100%; activation, % at 9.1 µM; hit rate 41% among 3,500; AID 686939;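 active = activation above the solvent-only control well mean plus 3 SD, averaged across control plates, cut at about 5.2% in these data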
Large screens that a line does not name were inactive (follow-up assays come after a bar, where shown); ! = a repeat was not active. Shown are actives, neighbours in structure and some others; about 4.2% of the full set was active somewhere.

S=C1NC[C@H](Cc2ccccc2)N1CC1CCN(CCCC2CCCCC2)CC1	none
N#Cc1ccc(-c2nc3c4ccccc4ccn3c2CC2CCCCC2)cc1	none
COC(=O)[C@]12C[C@H](CC(=O)NCC3CCCCC3)C(=O)N(CCc3ccc(OC)c(OC)c3)C1=C[C@H](COCc1ccccc1)O[C@@H]2C	none
O=C(Cc1ccccc1F)Nc1ccc2c(c1)CCC2	SMARCA2 act 12 | SMARCA2 act conf inactive | GAL4-VP16 Luc 6.6
CCOC(=O)C1=NN(c2ccccc2)C2=NC(C)=C(C(=O)OC)C(c3cccs3)N12 (stereo unspecified)	none
Cc1ccccc1S(=O)(=O)N1C[C@@H]2C(C(=O)C[C@@H]3C(=O)N(C)C(=O)[C@@H]32)[C@@H]1c1ccc(Cl)cc1 (stereo partly specified)	none
Cc1cccc(NC(=O)Nc2ccccn2)c1C	none
O=C1[C@@H](CCc2ccccc2)[C@@H]2c3cc4ccccc4cc3C=NN2[C@@H]2c3cc4ccccc4cc3C=NN12	none
CCn1c(C)nc2cc(C(=O)NNS(=O)(=O)c3c(C)c(C)cc(C)c3C)ccc21	SMARCA2 act 12 | SMARCA2 act conf inactive | GAL4-VP16 Luc inactive
NC(=O)N/N=C/c1ccc(-c2ccc([N+](=O)[O-])cc2)o1	none
CC(C)C[C@H]1CN(CCCC[C@H]2CNC(=O)C(=O)N2CCc2ccccc2)C(=O)C(=O)N1CCc1ccccc1	none
CCN1C(=O)/C(=C/N2CCc3ccccc3C2)SC1=S	none
O=C(COC(=O)c1ccccc1)NC12CC3CC(CC(C3)C1)C2	none
O=C(Cn1cc(/C=C\[N+](=O)[O-])c2ccccc21)Nc1ccccc1	SMARCA2 act 17 | SMARCA2 act conf 10.0 | GAL4-VP16 Luc inactive
CCN1CCSc2ccc(C(=O)Nc3ccc(NC(C)=O)cc3)cc21	none
c1cc(-c2cc3cc4c(cc3cn2)OCO4)cs1	ssDAF12 agonist 1.2, SMARCA2 act 8.9, hcDAF12 agonist 5.8 | SMARCA2 act conf inactive | GAL4-VP16 Luc 7.9
CCCCNC(=O)C[C@H]1C[C@@]2(C(=O)OC)C(=C[C@H](C(C)(C)C)O[C@@H]2C)N(Cc2ccc(Cl)cc2Cl)C1=O	none
COc1cccc(NC(=O)c2ncc(Cl)c(Cl)c2Cl)c1	hgDAF-12 ag 11, SMARCA2 act 8.7 | SMARCA2 act conf inactive | GAL4-VP16 Luc inactive
CCOC(=O)C1(C(F)(F)F)N=C(C(F)(F)F)Nc2ccccc21 (stereo unspecified)	SMARCA2 act 9.8 | SMARCA2 act conf inactive | GAL4-VP16 Luc inactive
O=C(Nc1ccccc1[N+](=O)[O-])NC1CCCCN(Cc2ccc(Cl)cc2)C1=O (stereo unspecified)	none
Nc1nc2n[nH]nc2c(=O)[nH]1	ssDAF12 agonist 1.5, SMARCA2 act 14 | SMARCA2 act conf 22 | GAL4-VP16 Luc inactive
Nc1c(Cl)c(Cl)nc(C(=O)OCC(=O)NCc2ccccc2)c1Cl	none
Cc1ccc(CSc2nnc(-c3ccncc3)n2N)cc1	SMARCA2 act 8.8 | SMARCA2 act conf inactive | GAL4-VP16 Luc inactive
CCOC(=O)C1=NN(c2ccc(F)cc2)C2=NC(C)=C(C(=O)OC)C(c3cccs3)N12 (stereo unspecified)	SMARCA2 act 8.8 | SMARCA2 act conf inactive | GAL4-VP16 Luc inactive
O=C(N/N=C/c1ccccc1[N+](=O)[O-])c1ccncc1	none
COc1cc(F)ccc1-c1csc(C(O)c2ccccc2)n1 (stereo unspecified)	none
COC(=O)C12C=C3CC(c4ccc(C)s4)=C3C(=O)N1Cc1[nH]c3ccccc3c1C2 (stereo unspecified)	none
CC(C)n1nnnc1C1c2ccccc2C(=O)N1CCc1ccccc1F (stereo unspecified)	hgDAF-12 ag 15, SMARCA2 act 8.8, hcDAF12 agonist 5.7 | SMARCA2 act conf inactive | GAL4-VP16 Luc 7.4
Cc1ccc(-n2c(C)c(C)c3c(NCCCO)ncnc32)cc1	SMARCA2 act 10 | SMARCA2 act conf 12 | GAL4-VP16 Luc 8.6
C[C@@H]1COc2cccc(N3CCSCC3)c2S(=O)(=O)N1C	none
O/N=C1/CCc2cccc3cccc1c23	none
CCN(CC)Cc1cc(Nc2ccnc3cc(Cl)ccc23)ccc1O	SMARCA2 act 8.2 | SMARCA2 act conf 20! | GAL4-VP16 Luc inactive
COC(=O)CC1C(=O)NCCN1C(=O)c1ccc([N+](=O)[O-])cc1 (stereo unspecified)	SMARCA2 act 10.0 | SMARCA2 act conf inactive | GAL4-VP16 Luc inactive
N#CC(=C1NC(=O)c2ccccc21)c1nc2ccccc2n1CCO	SMARCA2 act 20 | SMARCA2 act conf inactive | GAL4-VP16 Luc 18
Cc1cccc(-n2c(-c3ccoc3C)n[nH]c2=S)c1	none
O=C(OCCc1ccccn1)c1cccc([N+](=O)[O-])c1	SMARCA2 act 8.2 | SMARCA2 act conf inactive | GAL4-VP16 Luc inactive
O[C@@H]1C[C@H](c2ccccc2)N(CC2CCCCC2)C[C@H]1n1cc(C2CC2)nn1	none
Cc1ccccc1CN1CCCCC(NC(=O)c2ccc(COc3ccccc3)cc2)C1=O (stereo unspecified)	none
Cc1cccn2cc(-c3cccc(NC(=O)c4cccs4)c3)nc12	SMARCA2 act 9.4 | SMARCA2 act conf inactive | GAL4-VP16 Luc inactive
COc1ccc(/C=C2\COc3ccccc3C2=O)c(OC)c1	SMARCA2 act 8.9 | SMARCA2 act conf inactive | GAL4-VP16 Luc 5.2
CC(C)(C)C(=O)NC1CCCCN(Cc2cccc(C(F)(F)F)c2)C1=O (stereo unspecified)	none
CCS(=O)(=O)N1Cc2ccccc2CC1C(=O)Nc1ccc(F)c(F)c1 (stereo unspecified)	SMARCA2 act 15 | SMARCA2 act conf inactive | GAL4-VP16 Luc inactive
COC(=O)c1cc2ccsc2n1Cc1nc(-c2cccc(Cl)c2)oc1C	SMARCA2 act 12 | SMARCA2 act conf inactive | GAL4-VP16 Luc inactive
CCNc1nc(NCC)nc(SCCOc2ccc(C)cc2)n1	SMARCA2 act 9.6 | SMARCA2 act conf inactive | GAL4-VP16 Luc inactive
O=C1Nc2ccccc2/C1=C\C(=O)c1ccccc1	none
Cc1cccc(C(=O)Nc2ccc3c(c2)ncn3C)c1	hgDAF-12 ag 11, SMARCA2 act 12 | SMARCA2 act conf 8.3 | GAL4-VP16 Luc 19
CC(=O)Nc1ccc2c(c1)ncn2-c1ccccc1	SMARCA2 act 12 | SMARCA2 act conf 16 | GAL4-VP16 Luc 7.3
COc1ccc(-c2cc(C(=O)Nc3ccc(NC(C)=O)cc3)[nH]n2)c(C)c1	SMARCA2 act 9.6 | SMARCA2 act conf inactive | GAL4-VP16 Luc inactive
CCN(CC)CCC(=O)Nc1cccc2c1C(=O)c1ccccc1C2=O	SMARCA2 act 33 | SMARCA2 act conf 95 | GAL4-VP16 Luc inactive
Cc1ccc2c(c1)C1CS(=O)(=O)N(Cc3ccccc3)CN1C2 (stereo unspecified)	none
COc1ccc(/C=C2\S/C(=N/S(=O)(=O)c3cccs3)NC2=O)cc1	none
N#C/C(=N/Nc1ccccc1F)C(=N)N1CCOCC1	SMARCA2 act 9.4 | SMARCA2 act conf 11 | GAL4-VP16 Luc inactive
CC1(C)CC(=O)c2cnc(NC3CC3)nc2C1	none
O=C(Nc1ccccn1)c1ccc([N+](=O)[O-])cc1Cl	none
